Measurements from ChEMBL document CHEMBL1201862, “PubChem BioAssay data set” (2004).

test: M. tuberculosis growth inhibition, dose response, 7H9 media, purified and synthesized compounds, set 6 (AID 504897); assay type: functional; call rule not given here

Compound | IC90
CCCc1cc(C(N)=S)ccn1 | > 100 µM (active)
NC(=O)c1cnccn1 | > 100 µM (active)
COC(=O)c1ccc(CNc2c(N3CCCC3)c(=O)c2=O)cc1 | > 100 µM (active)
Cc1[nH]c2ccccc2c1C(=O)COC(=O)c1ccc([N+](=O)[O-])s1 | > 67.8 µM (active)
O=C(CSc1ccccn1)NC1CCCCC1 | > 100 µM (active)
